Rab9 prom act: activators of Rab9 promoter; Potency, µM (titrated, usually from 9.22 µM), for inactives: top-dose activation, negative = inhibition, most hits filed as activators; actives 2.8% (n = 320,000); Huh7 Rab9 promoter-luciferase reporter, luminescence, 24 h; AID 485297; note: % of control where 0% means no effect; nearly all actives have a fitted effect of over 60% in size
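Measured in stably transfected Huh7 cells bearing a Rab9 promoter–luciferase construct: 24 h compound treatment at 37 °C, followed by luminescence detection.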
ELG1 genotox: genotoxicity induction in ELG1-luciferase HEK293T cells. HEK293T ELG1-luciferase reporter, luminescence, 16 h. Potency, µM (series often up to 46 µM), for inactives: at the highest dose activity change, positive = activation, usual class: activators. actives 1.3% (n = 330,000). AID 504466; note: % of control where 0% means no effect; nearly all actives have a fitted effect of over 60% in size
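Genotoxic stress is detected as increased luminescence from luciferase-tagged ELG1 in HEK293T cells, measured with ONE-Glo after a 16 hr treatment at 37 °C.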
NPC1 promoter act: activators of NPC1 promoter; Huh7 NPC1 promoter luciferase reporter, 24 h; Potency, µM (highest dose often 9.22 µM), for the others: at the top dose activation, most hits filed as activators; actives 2.4% (n = 320,000); AID 485313; note: % of control where 0% means no effect; nearly all actives have a fitted effect of over 60% in size
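Huh7 reporter cells (NPC1 promoter driving luciferase) are dosed with compound for 24 h at 37 °C, 5% CO2; luciferase detection reagent is then added and luminescence measured after 10 min at ambient temperature.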
ELG1 repair inh: ELG1-dependent DNA repair inhibition | Potency, µM (highest dose often 46.1 µM), for inactives: at the highest dose activity change, negative = inhibition, hits mostly inhibitors | HEK293T ELG1-luciferase reporter, luminescence, 16 h; DNA damage induced by 5-fluorouridine | actives 2.3% (n = 330,000); note: % is set by controls: 0 for no effect and ±100 for the full control effect; nearly all actives have a fitted effect of over 55% in size
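HEK293T cells expressing luciferase-tagged ELG1 (2,000/well) received 5-Fluorouridine plus compound or DMSO for 16 hr at 37 °C. Luciferase was read by ONE-Glo luminescence after 30 min at room temperature.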
SMN2 splice enh: enhancers of SMN2 splice variant expression. HEK293 SMN2-luciferase splicing reporter, luminescence, 30-36 h. Potency, µM (top dose mostly 46.1 µM), for inactives: top-dose activity change, positive = activation, actives largely listed as activators. actives 2.8% (n = 210,000); note: % of control where 0% means no effect; nearly all actives have a fitted effect of over 55% in size
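HEK293 cells carry an SMN2 minigene-luciferase reporter in which exon 7 inclusion puts luciferase in frame. Cells were seeded at 2000 cells/well, attached for 10-12 hours, then exposed to compounds for 30-36 hours at 37C before ONE-Glo luminescence.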
FLuc modulator: inhibits or activates purified firefly luciferase, miR-21 counter-screen; actives 6.9% (n = 360,000); purified FLuc, Km substrates, luminescence inhibition; AID 588342; Potency, µM (top dose mostly 57.5 µM), for the others: at the top dose activity change, negative = inhibition, hits mostly inhibitors;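 note: plate controls were vehicle for no effect and reference inhibitor for full effect; nearly all actives have a fitted effect of over 55% in size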
Target sequence (P08659 whole entry, looked up): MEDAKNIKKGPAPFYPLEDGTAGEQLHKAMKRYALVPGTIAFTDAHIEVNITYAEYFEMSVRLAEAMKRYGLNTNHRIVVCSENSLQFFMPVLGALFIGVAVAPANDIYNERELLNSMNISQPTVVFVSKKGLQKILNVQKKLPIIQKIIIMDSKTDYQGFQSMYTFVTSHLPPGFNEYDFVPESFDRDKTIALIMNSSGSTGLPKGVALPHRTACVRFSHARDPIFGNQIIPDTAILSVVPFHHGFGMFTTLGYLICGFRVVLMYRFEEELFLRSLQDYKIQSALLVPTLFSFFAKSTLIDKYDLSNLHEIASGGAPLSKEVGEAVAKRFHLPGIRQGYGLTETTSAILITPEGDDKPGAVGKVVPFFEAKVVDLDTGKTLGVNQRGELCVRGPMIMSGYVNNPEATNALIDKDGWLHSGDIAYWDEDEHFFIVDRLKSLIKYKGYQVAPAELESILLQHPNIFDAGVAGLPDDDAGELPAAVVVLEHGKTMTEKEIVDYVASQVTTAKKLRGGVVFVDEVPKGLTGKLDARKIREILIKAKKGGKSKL
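Purified P. pyralis luciferase (10nM final) with 10uM D-luciferin and 10uM ATP (Km levels) in 50mM Tris acetate pH 7.5, 10mM Mg acetate, 0.01% Tween-20, 0.05% BSA; qHTS 6-point titration, ~60 µM downward; luminescence read.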
* marks the source's active call; other numbers are inactive results; ? = inconclusive; / = no result shown. Sampled rows, rich in hits. Any-hit rate of the full collection: about 9.2%. Calls come from the whole dose curve; as a rule, active = well fitted curve in the direction sought with a large enough effect; inconclusive = small, poorly fitted or top-dose-only effect, or another doubt; inactive = no such curve, though single readings can be large; an effect the other way counts as inactive or inconclusive. Potency is the fitted concentration of half-maximal effect.

SMILES	Rab9 prom act	ELG1 genotox	NPC1 promoter act	ELG1 repair inh	SMN2 splice enh	FLuc modulator
C[C@@H](CO)NC(=O)c1ccc2c3n(nc2c1)-c1ccc(Cl)cc1CO3	2.8µM*	7.3µM*	1.4µM*	?	/	3µM*
CCc1ccccc1NC(=O)c1ccc([N+](=O)[O-])s1	5%	-10%	-3%	12µM*	-46%	3%
Cc1cc(C(=O)CN2CCCC(C)C2)c(C)n1-c1ccc(F)cc1 (stereo not drawn)	2.5µM*	?	?	?	18µM*	15µM*
Clc1ccc2nc(N3CCCCC3)[nH]c2c1	1.4µM*	2.1µM*	1.6µM*	?	14µM*	4.8µM*
O=C(Nc1ccccc1)Nc1ccc(F)c([N+](=O)[O-])c1	-4%	-6%	-3%	-11%	-47%	17µM*
CN(c1ccc(OCC(=O)OCC(=O)c2c(N)n(C)c(=O)n(C)c2=O)cc1)S(=O)(=O)c1ccc2ccccc2c1	20%	2%	-4%	8%	8%	-14%
COc1cc(S(=O)(=O)N2CCOCC2)ccc1NC(=O)c1cc2c(s1)CCC2	-8%	-2%	-1%	-27%	6%	6%
CCOC(=O)C1(CCCc2ccccc2)CCN(C(=O)CCC2=NNC(=O)CC2)CC1	9%	-3%	-1%	-18%	/	-9%
Cc1cc(NC(=O)/C=C/c2ccccc2Cl)no1	2.8µM*	13%	2.8µM*	?	?	?
C[C@H](CO)N1C[C@H](C)[C@@H](CN(C)S(=O)(=O)c2cn(C)cn2)Oc2c(NS(=O)(=O)c3ccc(F)cc3)cccc2C1=O	/	4%	/	?	/	/
O=C(O)CCCC(=O)Nc1ccc(N2CCCC2)cc1	6%	1%	4%	10%	-12%	15µM*
COc1ccc(/C=C(\C#N)c2nc3ccccc3c(=O)[nH]2)cc1OC	/	/	/	/	-7%	-6%
COc1ccc(C2c3cc(OC)c(OC)cc3CC(=O)N2c2ccc(C)cc2)cc1 (stereo not drawn)	/	/	/	/	?	0%
Clc1ccc(OCc2nc(-c3ccncc3)no2)c(Br)c1	0.71µM*	?	1.3µM*	?	3.2µM*	2.1µM*
COC(=O)c1cc(Cl)c(NC(=O)c2ccc(F)cc2)cc1OC	-3%	8%	1%	1%	-39%	4%
COc1cccc(NC(=O)c2ccccc2Br)c1	3.5µM*	?	4µM*	?	/	15µM*
Fc1ccc(Nc2ccnc(C(F)(F)F)c2)cc1	-6%	1%	-3%	?	/	-2%
O=C1C2C3C=CC(CO)(O3)C2C(=O)N1c1ccc(-c2ccccc2)cc1 (stereo not drawn)	10%	?	13%	?	17%	19µM*
Cc1ccnc(NC(=O)c2cnc(Cl)c(Cl)c2)c1	10%	?	-5%	11%	/	17µM*
Cc1cccc(N2CCN(C(=O)c3ccc(Cl)c(S(=O)(=O)NCc4ccco4)c3)CC2)c1C	-1%	-16%	-7%	18µM*	-24%	-1%
CCCNC(=O)c1n[nH]c2c1CC(C(C)(C)CC)CC2 (stereo not drawn)	3%	-2%	-1%	25%	/	?
COc1ccc(/C=C/C(=O)Nc2ccc(N3CCOCC3)cc2)cc1	-3%	-1%	1%	8%	-29%	-15%
COc1ccc(-n2nc3cc(N)c(Br)cc3n2)cc1	?	18µM*	?	?	/	4.8µM*
COc1ccc(S(=O)(=O)NCc2ccncc2)cc1NC(=O)c1ccccc1	-11%	-1%	3%	-23%	/	0%
Clc1ccc(-c2cn3cc(Cl)ccc3n2)cc1	0.79µM*	1.3µM*	3.5µM*	?	/	0.27µM*
SMILES	Rab9 prom act	ELG1 genotox	NPC1 promoter act	ELG1 repair inh	SMN2 splice enh	FLuc modulator
COc1ccc(-c2csc(NC(=O)CC(NC(C)=O)c3ccccc3)n2)cc1OC (stereo not drawn)	1%	0%	-4%	-3%	/	?
O=C(COC(=O)c1ccccc1)NCCC1=CCCCC1	1%	0%	-1%	-20%	-5%	15µM*
CC(=O)Nc1ccc(C(=O)Nc2nc(-c3ccccn3)cs2)cc1	-14%	-9%	-5%	?	11%	?
COc1cc(C(=O)OCC(=O)c2cc(C)n(CC3CCCO3)c2C)cc(OC)c1C (stereo not drawn)	5%	3%	3%	0%	/	17µM*
O=C(Cc1nc2ccccc2s1)c1ccc(O)cc1O	3.2µM*	?	3.2µM*	?	?	?
Cc1ccc(/C=N/NC(=O)c2ccncc2)cc1	6%	-5%	-1%	8%	/	?
COc1cnc(-c2ccccn2)nc1Sc1ccc(F)cc1	0%	-8%	-6%	21µM*	-93%	1%
CCCOc1ccc(C(=O)NCC(c2ccco2)N(C)C)cc1 (stereo not drawn)	-4%	1%	-4%	?	12%	?
CCN(CC)c1ccc(NC(=S)NC(=O)c2ccco2)cc1	1.6µM*	?	?	?	7.9µM*	15µM*
CSc1ccccc1NC(=O)CN(C)Cc1cc(=O)n2ccsc2n1	-7%	11%	1%	-12%	-7%	3%
O=C(Nc1ccc2c(c1)OCO2)c1noc2c1CCCC2	0.63µM*	0.65µM*	0.79µM*	?	/	1.5µM*
COc1cccc(C(=O)Nc2nc(-c3nnn(-c4cccc(Cl)c4C)c3C)ns2)c1	/	/	/	/	/	12µM*
CCOc1cc(NC(=S)Nc2cccc(OC)c2)c(OCC)cc1NC(=O)C1CC1	2%	-8%	-2%	?	20%	15µM*
CC1CCN(c2ccc(-c3nc(-c4ccccc4)no3)cc2[N+](=O)[O-])CC1	/	/	/	/	/	-6%
COc1cccc(-n2c(SCC(=O)Nc3ccc4c(c3)OCO4)nc3c([nH]c4ccccc43)c2=O)c1	/	/	/	/	/	6%
CCc1ccccc1NC(=O)Cc1c(C(=O)O)[nH]c2ccc(Cl)cc12	/	/	/	/	23%	?
O=C(CSc1nc2c([nH]c3ccccc32)c(=O)n1-c1ccc(F)cc1)N1CCCCCC1	/	/	/	/	/	-2%
Cc1nnc(N/N=C/c2cccc(C(F)(F)F)c2)n1N	-1%	-4%	-2%	-5%	/	-1%
CCN(c1ccc(OCC(=O)OCC(=O)c2c(N)n(C)c(=O)n(C)c2=O)cc1)S(=O)(=O)c1ccccc1	9%	-1%	3%	?	1%	12µM*
NS(=O)(=O)c1ccc(C(=O)Nc2ccc(-c3nc4cccnc4s3)cc2)cc1	1.4µM*	?	1.4µM*	?	/	12µM*
O=C(O)c1ccc2c(c1)C(=O)/C(=C\c1ccco1)C2=O	0%	1%	-1%	-4%	3%	9.5µM*

Source: PubChem BioAssay
